High-throughput results from PubChem.
Shown are actives, neighbours in structure and some others; about 3.3% of the full set was active somewhere.
UHRF1 MBD2 ctr: UHRF1 methyl-DNA binding inhibition; inhibition, % at 4.4 µM; UHRF1 binding to methylated oligo, TR-FRET; Q96T88; actives 0.75% (n = 370,000);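 note: UHRF1 SRA domain binding a hemimethylated CpG hairpin DNA probe; 0% = median of test compound wells and 100% = reference inhibitor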
PfGluPho inh: PfG6PD (Plasmodium falciparum) enzyme inhibition | AID 504690 | PfGluPho enzyme, NADPH resazurin-diaphorase fluorescence | actives 0.78% (n = 350,000) | inhibition, % at 20 µM;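 active = inhibition reaching at least a set limit at 20 µM in the primary screen, cut at about 59% in these data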;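 note: 0% = DMSO wells with substrate and 100% = DMSO wells lacking glucose-6-phosphate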
PRMT1 inh: inhibitors of human PRMT1; Q99873; recombinant PRMT1, activity-based probe fluorescence polarization; AID 652257; inhibition, % at 2.79 µM; actives 1.3% (n = 370,000);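 active = inhibition above about 21% made by adding two undisclosed values, limit read from the data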
Target sequence (Q99873 whole entry, looked up): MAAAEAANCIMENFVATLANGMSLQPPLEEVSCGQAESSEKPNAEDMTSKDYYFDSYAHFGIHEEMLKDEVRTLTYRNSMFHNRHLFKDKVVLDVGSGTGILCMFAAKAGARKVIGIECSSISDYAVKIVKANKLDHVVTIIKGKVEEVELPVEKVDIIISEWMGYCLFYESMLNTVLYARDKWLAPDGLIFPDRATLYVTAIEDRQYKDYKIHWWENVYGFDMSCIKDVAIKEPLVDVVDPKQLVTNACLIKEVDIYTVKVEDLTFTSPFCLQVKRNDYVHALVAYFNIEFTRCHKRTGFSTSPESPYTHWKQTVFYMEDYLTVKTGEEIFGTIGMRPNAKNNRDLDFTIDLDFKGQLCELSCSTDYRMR
MBD2 inh: MBD2-methylated oligo binding inhibition. Q9UBB5. TR-FRET, MBD2 binding to methylated oligonucleotide. inhibition, % at 4.4 µM. actives 0.31% (n = 370,000). AID 686964; in the data active = inhibition above about 13%
M18AAP inhibitor: blocks P. falciparum M18 aspartyl aminopeptidase; recombinant PfM18AAP, H-Glu-NHMec fluorogenic cleavage; inhibition, % at 7.35 µM; actives 1.2% (n = 290,000); AID 1822;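 active = inhibition above the campaign mean inhibition over all tested compounds plus 3 SD, cut at about 28% in these data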;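 note: 0% = plate median of test compound wells and 100% = 2 mM ZnCl2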
PRMT1 confirm: confirmation of human PRMT1 inhibitors; shares compounds with PRMT1 inh; recombinant His-PRMT1, activity-based probe fluorescence polarization; inhibition, % at 2.79 µM; actives 42% (n = 3,300); AID 687036;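 active = mean inhibition across replicates above the hit cutoff derived for the earlier primary screen, cut at about 22% in these data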
UHRF1 DNA bind: UHRF1 methyl-oligo binding inhibition as MBD2 counter-screen; shares compounds with MBD2 inh; UHRF1 binding to methylated oligonucleotide, TR-FRET; inhibition, % at 4.4 µM; actives 25% (n = 1,000);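 note: UHRF1 SRA domain binding a labeled hemimethylated CpG hairpin DNA; 0% = vehicle only and 100% = reference inhibitor with vehicle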
MBD2 DBD conf: confirmation of human MBD2-DBD methylated oligonucleotide binding inhibitors; TR-FRET MBD2-DBD binding to methylated oligonucleotide; shares compounds with MBD2 inh; actives 26% (n = 1,000); inhibition, % at 4.4 µM; in the data active = inhibition above about 14%
An asterisk follows results filed as active; / = no result given. Cut-off read from the data, not from the text of the source, unless noted: active = inhibition above about 21%; inactive = the rest.

SMILES	UHRF1 MBD2 ctr	PfGluPho inh	PRMT1 inh	MBD2 inh	M18AAP inhibitor	UHRF1 DNA bind	MBD2 DBD conf	others
O=C(NC1CCCCCC1)C1CCC(CNS(=O)(=O)c2ccc(Br)s2)CC1 (stereo not drawn)	23.4*	-0.8	3.3	13.8*	1.7	3.7	1.5
CCN(CC)CCN(Cc1cc2cc3c(cc2[nH]c1=O)OCCO3)C(=S)NCCCOC	-2.8	0.5	-1.6	-3.7	27.2	/	/
Cc1nn2c(-c3ccc(S(=O)(=O)N4CCN(CCO)CC4)o3)nnc2c2ccccc12	13.3	22.6	7.3	15.6*	3.2	3.1	4.7
CC(=O)CC[C@H]1CC[C@]2(CCCN(S(C)(=O)=O)C2)O1	0.4	/	-0.4	8.8	/	/	/
CCOc1ccc(NC(=O)N(Cc2ccc(C)cc2)Cc2ccccn2)cc1	3.9	7.0	2.4	4.1	-2.2	/	/
Cc1cc(C)c(C#N)c(SCC(=O)Nc2ccc(S(=O)(=O)Nc3ncccn3)cc2)n1	0.6	-35.6	7.1	18.0*	6.8	11.8	3.1
COc1ccc(-c2cc(C(=O)NN=Cc3ccc(O)c(OC)c3)[nH]n2)cc1	-3.0	/	-1.9	-3.1	/	/	/
NCC(O)c1ccc(O)c(O)c1 (stereo not drawn)	6.0	-7.1	-2.1	0.7	/	/	/
COc1cccc(-n2c(SCC(=O)NCCc3ccccc3)nnc2-c2ccoc2C)c1	28.2*	-5.5	-0.2	17.4*	9.4	3.0	4.1
O=C(CSc1ccccc1)N1CCc2ccccc21	22.1*	21.5	1.9	14.2*	-3.3	1.7	1.5
CS(=O)(=O)c1ccc(C(=O)Nc2nc(-c3ccco3)c(-c3ccco3)s2)cc1	88.3*	24.2	35.3*	40.9*	/	12.1	4.5	PRMT1 confirm=28.4*
COc1ccc(NC(=O)CSc2ccc3c(c2)OCCO3)cc1	-0.3	5.5	5.5	-5.9	/	/	/
CS(=O)(=O)c1ccc(-c2csc(-c3cccnc3)n2)cc1	-5.4	9.2	2.3	5.0	6.4	/	/
N#Cc1c(SCC(=O)Nc2nccs2)sc2c(O)cc(=O)[nH]c12	77.1*	43.4	51.4*	35.0*	29.3*	26.7*	15.4*	PRMT1 confirm=26.6*
O=C1COc2ccc(C(=O)COC(=O)/C=C/c3ccc(Br)o3)cc2N1	45.6*	10.7	37.4*	18.8*	/	43.8*	32.4*	PRMT1 confirm=2.1
Cc1cc(N2CCN(C(=O)OC(C)(C)C)C[C@@H]2C)ccc1N1CCS(=O)(=O)CC1	-2.4	/	-0.2	1.5	/	/	/
CS(=O)(=O)N1CCC(C(=O)Nc2ccc(C(N)=O)cc2)CC1	-1.1	2.5	-6.0	40.1*	2.7	5.3	1.2
COCC(=O)Nc1ccc(C)c(Cl)c1	0.8	3.0	-3.3	-1.1	-4.2	/	/
COc1ccc(S(=O)(=O)CCC(=O)N2CCN(c3ccc(C(C)=O)cc3)CC2)cc1	31.3*	-12.9	0.1	18.4*	-4.5	3.8	1.4
O=C1CCCC(=O)N1c1ccc(O)cc1	1.4	-19.4	-3.3	-6.5	-0.5	/	/
Cn1nnnc1Sc1ncnc2scc(-c3ccccc3)c12	0.9	-18.9	-0.9	-0.9	0.9	/	/
CCOC(=O)c1sc(NC(=O)C2CCCO2)c(C(=O)OC)c1C (stereo not drawn)	/	/	/	/	-1.4	/	/
S=C(NCc1ccccc1)NCc1ccc(CNC(=S)NCc2ccccc2)cc1	-1.2	3.3	-1.1	1.6	-3.3	/	/
O=C(c1ccco1)N(c1ccccn1)c1ccccn1	-0.8	8.5	1.8	-2.8	-0.4	/	/
O=C(NCCCNC(=O)c1ccc(-c2cc(Cl)ccc2Cl)o1)c1cnccn1	-3.6	0.1	1.6	-8.0	-7.6	/	/
SMILES	UHRF1 MBD2 ctr	PfGluPho inh	PRMT1 inh	MBD2 inh	M18AAP inhibitor	UHRF1 DNA bind	MBD2 DBD conf	others
Cc1ccccc1CN1CCCCC(NC(=O)c2ccccc2)C1=O (stereo not drawn)	-0.2	/	0.5	-2.1	/	/	/
CCN(CC)C(=O)c1csc([C@@H]2O[C@H](CO)[C@H](O)[C@H](O)[C@H]2O)n1	2.3	/	0.3	26.2*	/	3.5	3.1
COc1ccc(NC(=O)N(C)C[C@@H]2OCc3cn(nn3)CCCC(=O)N([C@H](C)CO)C[C@H]2C)cc1	5.7	9.3	65.2*	16.9*	/	8.8	3.8	PRMT1 confirm=6.0
CCC1=NN2C(=N)/C(=C\c3ccc(SCc4ccco4)o3)C(=O)N=C2S1	56.5*	21.3	38.8*	19.8*	29.5*	19.8	3.9	PRMT1 confirm=14.7
O=S(=O)(c1ccc2nc(-c3ccco3)c(-c3ccco3)nc2c1)N1CCOCC1	29.6*	53.8	52.2*	14.4*	20.6	16.8	-1.5	PRMT1 confirm=68.5*
CN1C2=N[C@@H](c3cccc(C(F)(F)F)c3)CC(=O)N2/C(=C\c2ccccc2)[C@H]1c1ccccc1	50.8*	/	55.5*	30.7*	/	28.9*	23.1*	PRMT1 confirm=47.1*
CCOC(=O)c1[nH]c2ccc(OC)cc2c1NC(=O)c1ccc(OC)c(OC)c1	2.4	0.9	-0.2	15.2*	-15.3	6.2	2.3
O=C1C(=O)N(Cc2ccc(-c3ccccc3)cc2)c2ccc(OC(F)(F)F)cc21	-2.6	/	2.7	-1.3	/	/	/
CCOC(=O)N1CCN(c2cc(NCCC(=O)O)c3c4c(onc24)-c2ccccc2C3=O)CC1	/	37.8	/	/	5.7	/	/
CCN(C[C@H]1N[C@@](CC)(C(=O)OC)[C@H]2C(=O)N(C)C(=O)[C@@H]12)C(=O)Nc1ccc(C(F)(F)F)cc1	3.7	2.1	2.8	3.2	/	/	/
CSc1ccc(CN(C)CC(=O)NC(C)c2ccccc2)cc1 (stereo not drawn)	-5.7	-12.2	-0.6	18.6*	9.9	9.4	4.5
COc1ccc(NC2CC(=O)N(c3ccccc3)C2=O)cc1 (stereo not drawn)	5.3	-1.1	-0.5	0.3	1.4	/	/
O=c1nc2c(O)cccn2c2c1c(=O)[nH]c1ccccc12	42.8*	44.1	34.2*	23.4*	12.8	25.1*	25.8*	PRMT1 confirm=34.4*
O=C1/C(=C/c2ccco2)SC(=S)N1c1cccnc1	98.3*	24.9	46.1*	104.6*	21.3	69.5*	31.9*	PRMT1 confirm=19.9
Cc1ccc(C(=O)NC2CCS(=O)(=O)C2)cc1S(=O)(=O)N1CCCC1 (stereo not drawn)	1.3	9.9	3.2	17.0*	-6.2	6.0	1.5
O=C(O)c1cccc(-c2ccc(/C=c3/sc4nc5ccccc5n4c3=O)o2)c1	80.8*	26.9	24.2*	33.6*	9.4	54.2*	19.4*
CCOC(=O)c1ccc(NC(=O)NC2CCN(CC(=O)NCc3ccc4c(c3)OCO4)CC2)cc1	2.7	-8.3	1.7	18.6*	3.7	7.9	3.6
